# CYP2C19 inh = inhibitors of human CYP2C19; P33261; inhibition, % at 5 µM; CYP2C19 Supersomes, luciferin-H EGE luminescence, 30 min; 96,000 compounds, 21% hits;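 active = CYP2C19 inhibition above a set limit at 5 µM in the primary screen, cut at about 50% in these data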;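 note: plate controls were negative control wells for no effect and 2.5 mM tranylcypromine positive control for full effect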
# CD11b adhes inh = inhibitors of human CD11b/CD18 binding to fibrinogen | P05107+P11215 | K562 CD11b/CD18 adhesion to fibrinogen, ATPlite luminescence; Mn2+ added to activate the integrin | inhibition, % at 10 µM | 93,000 compounds, 0.54% hits | AID 1497;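 active = primary inhibition of 50% or more at 10 µM, then 40% or more on retest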
# CYP2C9 act = activators of human CYP2C9; P11712; AID 1024; 96,000 compounds, 1.4% hits; activation factor at 5 µM; recombinant CYP2C9, luciferin-H conversion, luminescence; stronger effect = higher value; factor 1 = untreated enzyme, 0 = blocked;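 active = activation factor of 2 or more for CYP2C9 at a 5 µM dose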;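 note: 0 = sulfaphenazole-blocked wells and 1 = vehicle-only wells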
# Target sequence (P11712 whole entry, looked up): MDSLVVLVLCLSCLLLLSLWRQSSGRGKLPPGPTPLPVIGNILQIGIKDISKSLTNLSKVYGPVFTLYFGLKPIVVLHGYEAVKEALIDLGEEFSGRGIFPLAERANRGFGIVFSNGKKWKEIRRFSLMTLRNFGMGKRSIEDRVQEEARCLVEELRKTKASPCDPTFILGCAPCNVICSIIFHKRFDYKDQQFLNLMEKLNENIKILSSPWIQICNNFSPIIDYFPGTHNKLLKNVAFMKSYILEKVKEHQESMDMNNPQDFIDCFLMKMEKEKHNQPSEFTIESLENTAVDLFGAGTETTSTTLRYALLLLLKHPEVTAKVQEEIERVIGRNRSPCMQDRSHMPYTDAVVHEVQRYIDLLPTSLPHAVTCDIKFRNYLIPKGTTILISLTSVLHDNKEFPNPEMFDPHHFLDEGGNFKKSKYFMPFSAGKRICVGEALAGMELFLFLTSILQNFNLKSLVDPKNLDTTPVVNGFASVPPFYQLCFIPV
# CYP2C9 inh = human CYP2C9 inhibition; AID 777; inhibition, % at 5 µM; P11712; CYP2C9 Supersomes, luciferin-H conversion, luminescence; 96,000 compounds, 20% hits;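 active = blocking of liver enzyme CYP2C9 beyond about 50% at 5 µM, limit read from the data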
# Mac1 fbg enh = CD11b/CD18-fibrinogen binding enhancement | P05107+P11215 | K562 CD11b/CD18 adhesion to fibrinogen, ATPlite luminescence | activation, % at 10 µM | 93,000 compounds, 0.07% hits | AID 1499;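 active = 10 µM primary screen giving 50% or more activity, confirmed by 40% or more on retest at that dose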
# CYP2C19 activ = activators of human cytochrome P450 2C19. recombinant CYP2C19, luciferin-H EGE luminescence; stronger effect = higher value; 0 = fully inhibited enzyme, 1 = untreated enzyme. activation factor at 5 µM. 96,000 tested, under 10 active. AID 1025;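 active = activation factor of at least 2 at 5 µM in the primary screen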;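 note: 0 = wells with 2.5 mM tranylcypromine and 1 = vehicle-only wells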
# * marks the source's active call; other numbers are inactive results; / = not tested or not shown. Shown are actives, neighbours in structure and some others; about 28% of the full set was active somewhere.
SMILES,CYP2C19 inh,CD11b adhes inh,CYP2C9 act,CYP2C9 inh,Mac1 fbg enh,CYP2C19 activ
CCCCC1(C)Nc2ccccc2-c2nc3ccccc3n21 (configuration not stated),80.9*,9.8,0.4,57.0*,5.5,0.2
CCC(C)(CC(=O)N(C)CCC#N)c1ccccc1 (configuration not stated),44.8,-8.0,0.8,17.7,6.1,0.6
Cc1c(C)n(CC(O)CN2CCCCCC2)c2ccccc12 (configuration not stated),71.7*,-11.7,1,3.7,-3.1,0.3
Oc1c(C(c2ccco2)N2CCN(C(c3ccccc3)c3ccccc3)CC2)sc2ncnn12 (configuration not stated),95.1*,-7.6,0.1,93.6*,13.1,0
O=C(CNS(=O)(=O)c1ccccc1)N/N=C\c1ccc(Cl)cc1,/,-0.4,/,/,-1.0,/
CCN(CC)CCC(=O)Nc1ccc2c(c1)N(C(=O)CN(CC)CC)c1ccccc1CC2,5.2,/,0.9,6.6,/,0.9
Fc1ccccc1CSc1nnc(-c2ccccc2)o1,87.3*,8.9,0.2,76.7*,-1.6,0.1
CCn1c(=O)c2c3c(sc2n2c(=S)[nH]nc12)CCC3,80.1*,-3.0,0,96.9*,-2.5,0.2
O=C(Nc1nc2ccccc2s1)C1CC(=O)N(c2ccc(F)cc2)C1 (configuration not stated),8.0,6.8,0.7,31.6,-0.8,0.9
Cc1cc(C(=O)CSc2nnc(N)s2)c(C)n1Cc1cccs1,/,60.0,/,/,-3.3,/
COc1ccccc1Nc1nc(N)nc(CN2CCN(c3ccccc3F)CC2)n1,7.1,/,0.8,17.1,/,0.9
Cc1cccc(-c2noc(CN(C(=O)C34CC5CC(CC(C5)C3)C4)C(C)C)n2)c1,-6.2,54.4,0.6,37.8,-5.5,1.1
CO/N=C(/CS(=O)Cc1ccccc1Cl)c1ccc(Cl)cc1Cl (configuration not stated),83.1*,0.4,1,1.0,-5.2,0.2
Cc1ccc(Cn2cc(/C=N/Nc3ccc([N+](=O)[O-])cn3)c3ccccc32)cc1,/,-2.7,/,/,7.9,/
COc1cc(C)c(C)cc1S(=O)(=O)N1CCN(Cc2ccccc2)CC1,88.8*,13.1,0.4,62.6*,7.4,0.1
CCCn1c(N)c(C(=O)CSc2nnc(C)n2Cc2ccccc2)c(=O)n(C)c1=O,20.9,-23.9,0.6,35.6,-2.1,0.8
CCc1ccc(C(=O)CSc2n[nH]c(-c3ccncc3)n2)cc1,86.6*,14.0,0,96.6*,-4.9,0.1
CCCCCCCCc1nnc(NC(=O)c2ccco2)s1,28.3,4.6,0.6,43.0,0.2,0.7
CC(=O)c1cccc(N(CC(=O)O)S(C)(=O)=O)c1,-6.5,-29.1,1.1,-9.1,-1.8,1.1
Cc1sc(NC(=O)CSc2nnnn2C2CCCCC2)c(C#N)c1C,4.3,-24.5,0.9,12.3,-3.2,1
Cc1ccc(S(=O)(=O)N[C@H](C(=O)OCC(=O)N2N=C(c3ccc(Cl)cc3)CC2c2ccco2)C(C)C)cc1 (some centres not stated),/,-11.3,/,/,-0.8,/
COc1ccc(-c2nc(C#N)c(NCc3ccccc3Cl)o2)cc1OC,12.5,-3.4,0.5,46.7,5.2,0.9
COc1ccc(Cn2c(SCC(=O)NCc3ccco3)nc3ccsc3c2=O)cc1,44.9,-5.6,0.6,40.1,-1.9,0.6
CC(C)OC(=O)c1cc(C(=O)c2cc(F)ccc2O)coc1=N,85.3*,-33.1,0.3,73.1*,-2.1,0.1
CCOC(=O)COc1ccc(S(=O)(=O)NCc2cccnc2)cc1,-1.1,4.3,0.9,5.2,-1.2,1
SMILES,CYP2C19 inh,CD11b adhes inh,CYP2C9 act,CYP2C9 inh,Mac1 fbg enh,CYP2C19 activ
CCCOc1ccc(CNC(=S)N/N=C/c2ccc([N+](=O)[O-])cc2)cc1,-13.2,7.6,0.8,15.3,-0.4,1.1
O=C(NCC1CCCO1)C1CCN(C(=O)c2ccc(Br)cc2)CC1 (configuration not stated),14.3,-8.6,1.1,-5.0,7.0,0.9
COC(=O)CSc1nc2sc3c(c2c(=O)n1-c1ccccc1)CCN(C)C3,32.5,12.5,0.9,6.1,4.4,0.7
C=C(C)Cn1c(-c2ccccc2)nc2ccccc21,69.4*,26.1,0.6,41.6,2.1,0.3
O=C(CSc1nnc2ccccn12)c1ccc2c(c1)OCCO2,82.1*,-19.1,0.9,6.4,1.9,0.2
C/C(=N\NC(=O)CN1CCOCC1)C(C)(C)C,-7.9,-26.8,1.1,-9.4,-2.3,1.1
C=CCOc1c(Cl)cc(/C=N/O)cc1OC,97.9*,-2.3,0.6,39.0,66.1,0
COc1ccccc1N1CCN(C(=O)c2sc3nc(-c4ccccc4)cn3c2C)CC1,30.4,14.6,0.2,80.5*,7.8,0.7
O=C(NC1CCCc2ccccc21)c1cncc(Br)c1 (configuration not stated),18.5,-17.4,0.9,10.9,0.0,0.8
Cc1noc(NS(=O)(=O)c2ccc(NC(=O)CSc3n[nH]c(-c4ccccc4)n3)cc2)c1C,1.1,-9.4,0.7,28.1,-0.2,1
COc1ccc(OC)c(C(=O)c2ccc(C(=O)N3CCCCC3)cc2)c1,13.1,/,0.3,72.9*,/,0.9
Cc1occc1C(=O)NNC(=O)Cc1ccccc1,12.1,/,0.7,25.5,/,0.9
CCC(C)(C)n1nnnc1C(c1ccc2ncccc2c1)N1CCN2CCCC2C1 (configuration not stated),59.0*,-14.8,1,3.0,1.2,0.4
Cc1ccccc1-c1nnc(SCc2ccccc2)o1,72.7*,4.1,0.4,58.9*,-1.2,0.3
CCn1c(=S)[nH]c2cc(S(=O)(=O)N3CCCCC3)ccc21,44.8,0.8,0.5,51.0*,-0.3,0.6
CC1(C)NC(=O)N(CN2C(=O)NC(C)(C)C2=O)C1=O,2.5,-29.3,0.9,8.2,1.2,1
O=C1C(=O)N(c2cccc(Cl)c2)C(c2ccccc2[N+](=O)[O-])/C1=C(\O)c1ccccc1 (configuration not stated),9.9,/,0.1,86.4*,/,0.9
C/C=C/c1ccc(OCCN2C(=O)NC(C)(C)C2=O)c(OC)c1,36.6,4.7,0.9,11.1,-1.9,0.6
Cc1csc2nc(CCNS(=O)(=O)c3ccc4c(c3)OCCO4)cn12,61.5*,-14.3,1.5,-51.5,2.4,0.4
O=C(Nc1cc(S(=O)(=O)N2CCOCC2)ccc1O)c1ccco1,36.2,/,0.8,23.5,/,0.6
Cc1ccc(CCNC(=O)NC(C)(C)C)cc1,24.3,-4.6,0.9,12.0,0.2,0.8
COc1ccc2cc(CN(Cc3ccco3)C(c3nnnn3C3CCCCC3)C(C)C)c(=O)[nH]c2c1 (configuration not stated),20.4,12.6,0.6,45.0,3.7,0.8
CCN(CC)S(=O)(=O)c1ccc(N2CCN(S(=O)(=O)c3ccc4c(c3)OCCO4)CC2)nc1,28.7,29.4,0.6,43.7,-3.5,0.7

# Source: PubChem (Sanford-Burnham Center for Chemical Genomics)
